Records with an inconclusive call do not appear. Active and inactive are the calls of the source. Unless noted, calls come from the whole dose curve; as a rule, active = well fitted curve in the direction sought with a large enough effect in the repeat runs; inconclusive = weak or mixed curves; inactive = no such curve, though single readings can be large; an effect the other way counts as inactive or inconclusive.
Experiments:
[1] = qHTS assay to identify small molecule agonists of the vitamin D receptor (VDR) signaling pathway - cell viability counter screen (AID 743224); note: series mostly up to about 63 µM; nearly all actives have a fitted effect of over 50% in size
Summary of the method: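 VDR-bla cells were preincubated 4 h at 37C/5% CO2, then exposed to compounds for 16 h. After the 2 h room-temperature bla FRET read, CellTiter-Glo was added to the same wells and luminescence read after 30 min.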

[2] = qHTS assay to identify small molecule antagonists of the vitamin D receptor (VDR) signaling pathway - cell viability counter screen (AID 743225); note: nearly all actives have a fitted effect of over 50% in size
Summary of the method: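 HEK293T VDR-bla; cpd + 1a,25-(OH)2D3 3 nM final, 16 h 37C/5% CO2; B/G FRET substrate 2 h RT; then CellTiter-Glo 30 min RT, luminescence.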

[3] = qHTS assay to identify small molecule agonists of the NFkB signaling pathway (AID 1159509; active = well fitted curve in the direction sought with a large enough effect in the signal ratio in the repeat runs, not every such curve was filed as active; the % refers to the signal ratio; note: series mostly up to about 61 µM)
Summary of the method: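 NFkB-bla ME-180 cells carry a beta-lactamase reporter under an NF-kB response element. They were plated overnight, then exposed to compounds for 5 h at 37 C. Read-out is LiveBLAzer FRET after 1.5 hr at room temperature (405 nm excitation; 460/530 nm emission).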

[4] = qHTS assay to identify small molecule agonists of the endoplasmic reticulum stress response signaling pathway (AID 1159516; active = well fitted activation curve with a large enough effect in the signal ratio in the repeat runs, not every such curve was filed as active; the % refers to the signal ratio)
Summary of the method: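 CellSensor ESRE-bla HeLa cells, carrying a beta-lactamase reporter driven by the ER stress response element, were plated overnight and exposed to compounds for 5 hr at 37 C. Reporter activity was read as FRET substrate fluorescence after 2 hr at room temperature.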

[5] = qHTS assay to identify small molecule antagonists of the retinoid-related orphan receptor gamma (ROR-gamma) signaling pathway - cell viability counter screen (AID 1159520); note: nearly all actives have a fitted effect of over 50% in size
Summary of the method: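 Cytotoxicity was read from cellular ATP (CellTiter-Glo luminescence) after 16 hr at 37 C with 1 uM doxycycline induction. The inducer was added 2 hr after compound transfer to Tet-on ROR gamma CHO cells.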

[6] = biological target: Nuclear receptor ROR-gamma (Homo sapiens) (UniProt P51449); assay: qHTS assay to identify small molecule antagonists of the retinoid-related orphan receptor gamma (ROR-gamma) signaling pathway (AID 1159521;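 note: CHO cells with doxycycline inducible ROR-gamma driving an RORE luciferase reporter; top concentration of the series differs between compounds; nearly all actives have a fitted effect of over 50% in size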)
Summary of the method: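 Cells were plated, rested 4 h at 37 C, exposed to compounds for 2 h, then given 1 uM final doxycycline hyclate to induce RORγ expression. After 16 h, ONE-Glo luminescence from the ROR response element reporter was measured.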

[7] = qHTS assay to identify small molecule agonists of the AP-1 signaling pathway - cell viability counter screen (AID 1159525; calls by dose curve; note: nearly all actives have a fitted effect of over 55% in size)
Summary of the method: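 Luminescent ATP readout (Cell Titer Glo, 30 min RT), normalised to DMSO and tetra n-octyl ammonium bromide controls. Cells were ME-180 AP-1-bla in 0.5% dialyzed FBS Opti-MEM, with a 5 h, 37 °C compound exposure.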

[8] = qHTS assay to identify small molecule agonists of the AP-1 signaling pathway (AID 1159526; calls by dose curve)
[9] = biological target: Retinoic acid receptor RXR-alpha (Homo sapiens) (UniProt P19793); assay: qHTS assay to identify small molecule agonists of the RXR signaling pathway (AID 1159527; calls by dose curve; note: nearly all actives have a fitted effect of over 35% in size)
Retinoic acid receptor RXR-alpha (Homo sapiens), sequence (P19793 whole entry, looked up): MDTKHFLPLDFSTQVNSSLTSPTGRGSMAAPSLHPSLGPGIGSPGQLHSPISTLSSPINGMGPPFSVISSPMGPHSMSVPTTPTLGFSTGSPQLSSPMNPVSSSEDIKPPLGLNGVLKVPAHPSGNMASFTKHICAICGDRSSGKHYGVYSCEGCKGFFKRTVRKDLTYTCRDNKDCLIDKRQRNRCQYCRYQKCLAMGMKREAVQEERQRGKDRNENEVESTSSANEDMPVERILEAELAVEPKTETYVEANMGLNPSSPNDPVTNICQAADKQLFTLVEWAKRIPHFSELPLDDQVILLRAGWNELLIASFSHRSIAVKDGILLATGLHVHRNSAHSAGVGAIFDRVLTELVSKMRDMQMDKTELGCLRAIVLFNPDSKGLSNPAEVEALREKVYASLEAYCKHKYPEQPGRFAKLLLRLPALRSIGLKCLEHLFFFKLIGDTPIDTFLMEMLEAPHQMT
Summary of the method: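 Cells plated at 2,000/well, rested 5 hr at 37 C, pin-dosed with DMSO compound solutions, incubated 16 hr, then loaded with B/G FRET substrate for 2 hr at RT before dual-emission fluorescence reading.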

[10] = qHTS assay to identify small molecule agonists of the RXR signaling pathway - cell viability counter screen (AID 1159529)
Summary of the method: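 Steps: seed RXR-alpha-UAS-bla HEK 293T cells in assay medium containing 2% charcoal-stripped FBS; incubate 5 hr; add compounds in DMSO; incubate 16 hr at 37 C; after the bla read, add CellTiter-Glo and read luminescence at 30 min.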

[11] = qHTS assay to identify small molecule antagonists of the retinoid acid receptor (RAR) signaling pathway - cell viability counter screen (AID 1159551); note: nearly all actives have a fitted effect of over 35% in size
Summary of the method: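 C3RL4 cells were seeded overnight at 37 C, then treated with compounds plus 1 uM (final) retinol for 6 h at 37 C. Viability was read as ATP by CellTiter-Glo luminescence after 30 min at room temperature.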

[12] = qHTS assay to identify small molecule antagonists of the retinoic acid receptor (RAR) signaling pathway (AID 1159552; note: nearly all actives have a fitted effect of over 50% in size)
Summary of the method: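 Retinol at 1 uM final stimulated RARE-luciferase expression in C3RL4 cells exposed to test compounds for 6 hr at 37 C. Reduced luminescence, read 30 min after detection reagent, indicated pathway antagonism.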

[13] = qHTS assay to identify small molecule agonists of the retinoic acid receptor (RAR) signaling pathway (AID 1159553)
Summary of the method: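 C3RL4 cells carrying a RARE luciferase reporter were plated overnight at 37 C, then exposed to compounds in DMSO for 6 hr at 37 C and 5% CO2. Luminescence was read 30 min after luciferase reagent addition at room temperature.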

[14] = qHTS assay to identify small molecule antagonists of the estrogen related receptor (ERR) signaling pathway from Tox21 library - cell viability counter screen (AID 1224834); note: nearly all actives have a fitted effect of over 30% in size
Summary of the method: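 ERR reporter cells were plated 6 h before compound addition, then exposed to test compounds in DMSO for 17.5 h at 37 C. Viability was read as CellTiter-Fluor fluorescence after a 30-minute incubation at 37 C.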

[15] = biological target: Luciferin 4-monooxygenase (Photinus pyralis) (UniProt P08659); assay: qHTS assay to identify small molecule inhibitors of firefly luciferase (AID 1224835); note: series mostly up to about 120 µM; nearly all actives have a fitted effect of over 25% in size
Luciferin 4-monooxygenase (Photinus pyralis), sequence (P08659 whole entry, looked up): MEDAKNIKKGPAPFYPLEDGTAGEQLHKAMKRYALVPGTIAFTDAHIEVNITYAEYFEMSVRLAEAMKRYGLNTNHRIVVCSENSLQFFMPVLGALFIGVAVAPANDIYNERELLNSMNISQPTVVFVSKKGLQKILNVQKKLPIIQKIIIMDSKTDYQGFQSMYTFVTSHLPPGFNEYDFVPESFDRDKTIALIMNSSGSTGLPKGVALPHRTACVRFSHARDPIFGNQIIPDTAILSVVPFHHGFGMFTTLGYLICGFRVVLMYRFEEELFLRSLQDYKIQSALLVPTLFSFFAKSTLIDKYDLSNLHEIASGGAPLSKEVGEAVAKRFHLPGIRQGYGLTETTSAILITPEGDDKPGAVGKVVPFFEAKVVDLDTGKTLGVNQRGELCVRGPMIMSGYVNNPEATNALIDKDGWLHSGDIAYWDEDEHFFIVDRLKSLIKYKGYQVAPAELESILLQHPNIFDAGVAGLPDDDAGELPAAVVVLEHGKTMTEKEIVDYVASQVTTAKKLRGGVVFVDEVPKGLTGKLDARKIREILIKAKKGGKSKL
Summary of the method: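 Inhibition of purified Photinus luciferase is measured by luminescence. Substrate levels (D-luciferin, ATP) sit at their KM values. Each compound is tested in a concentration series.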

[16] = qHTS assay to identify small molecule agonists of the constitutive androstane receptor (CAR) signaling pathway - cell viability counter screen (AID 1224836); note: series mostly up to about 92 µM; nearly all actives have a fitted effect of over 45% in size
Summary of the method: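 Cells were seeded and incubated 4 hrs. Compounds were added across 15 concentrations together with PK11195 at 0.75 uM final. Plates were incubated 23 hrs at 37 C. CellTiter-Fluor was added and fluorescence measured.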

[17] = qHTS assay to identify small molecule antagonists of the constitutive androstane receptor (CAR) signaling pathway - cell viability counter screen (AID 1224837); note: series mostly up to about 92 µM; nearly all actives have a fitted effect of over 45% in size
Summary of the method: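 HepG2 cells stably expressing hCAR and a CYP2B6-2.2kb reporter were plated and pre-incubated 4 hr at 37 C/5% CO2, then given compounds at 15 concentrations plus 50 nM CITCO (final). After 23 hr, viability was read by CellTiter-Fluor fluorescence.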

[18] = biological target: Nuclear receptor subfamily 1 group I member 3 (Homo sapiens) (UniProt Q14994); assay: qHTS assay to identify small molecule antagonists of the constitutive androstane receptor (CAR) signaling pathway (AID 1224838); note: nearly all actives have a fitted effect of over 40% in size
Nuclear receptor subfamily 1 group I member 3 (Homo sapiens), sequence (Q14994 whole entry, looked up): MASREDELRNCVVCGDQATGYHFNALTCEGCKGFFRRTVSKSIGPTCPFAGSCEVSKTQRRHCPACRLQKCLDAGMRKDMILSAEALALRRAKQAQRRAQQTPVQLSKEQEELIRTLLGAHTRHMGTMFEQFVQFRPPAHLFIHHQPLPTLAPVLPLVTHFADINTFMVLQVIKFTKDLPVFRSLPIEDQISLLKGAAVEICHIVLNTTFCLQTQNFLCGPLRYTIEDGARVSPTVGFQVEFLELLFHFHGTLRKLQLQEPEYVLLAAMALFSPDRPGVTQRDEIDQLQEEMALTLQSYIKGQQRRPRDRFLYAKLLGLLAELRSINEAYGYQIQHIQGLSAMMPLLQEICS
Summary of the method: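 HepG2 cells stably co-transfected with hCAR and a CYP2B6-2.2kb luciferase reporter were seeded 4 h before compound addition at 15 concentrations. Cells were stimulated with 50 nM CITCO (final) for 24 h at 37 C; luciferase luminescence was then read.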

[19] = qHTS assay to identify small molecule agonists of the endoplasmic reticulum stress response signaling pathway - cell viability counter screen (AID 1159517; calls by dose curve)
Summary of the method: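 HeLa cells carrying an ESRE-driven beta-lactamase reporter receive compound for 5 hr at 37 C. Cell viability is then gauged with CellTiter-Glo by luminescence, 30 min at room temperature.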

Measured: Potency

CCOC(=O)CC1(C)OCC(C)O1 (configuration not stated)
not listed: [19]
inactive: all other assays above

CC(C)=CCC[C@@](C)(O)[C@H]1CC=C(C)CC1
not listed: [7]
inactive: all other assays above

Cc1ccc(C(C)NC(=O)[C@@H](NC(=O)OC(C)C)C(C)C)cc1 (some centres not stated)
not listed: [19]
inactive: all other assays above

Cc1c(C(=O)c2c[nH]n(C)c2=O)ccc(S(C)(=O)=O)c1C1=NOCC1
inactive: all assays above

Fc1ccccc1
not listed: [19]
inactive: all other assays above

Cc1ccnc(N)c1
not listed: [2] | [17]
inactive: all other assays above

CC(C)Cn1cnc2c1c(=O)n(C)c(=O)n2C
inactive: all assays above

CCCCCCC1(C)CCC(=O)O1 (configuration not stated)
not listed: [2] | [19]
inactive: all other assays above

C[Si]1(C)O[Si](C)(C)O[Si](C)(C)O[Si](C)(C)O[Si](C)(C)O1
not listed: [2]
inactive: all other assays above

CC1=NN(c2ccc(S(=O)(=O)O)cc2)C(=O)C1
not listed: [2] | [19]
inactive: all other assays above

CC(C)=CCC/C(C)=C/COC=O
not listed: [2] | [16] | [19]
inactive: all other assays above

c1ccc(-c2nn[nH]n2)cc1
not listed: [17] | [19]
inactive: all other assays above

Reference: PubChem BioAssay (Tox21)
